Screening data: PubChem, National Center for Advancing Translational Sciences (NCATS)
HEK293 tox: cytotoxic in the GLP-1 receptor inverse agonist counter-screen; HEK293 cAMP-luciferase reporter cells, luminescence, 24 h; Potency, µM (titrated, usually from 38.3 µM), inactives show top-dose activity change, negative = inhibition, hits mostly inhibitors; 0.13% of 410,000 active; AID 624418;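 note: loss of luciferase light is scored as toxicity; % is set by controls: 0 for no effect and ±100 for the full control effect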
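Quantitative HTS format, 1536 wells, 200 cells/uL seeded. Compounds: 23 nL, 24 h, 37 °C. Detection: luciferase reagent, luminescence at 12 min RT; decreased signal taken as cytotoxic.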
BRCA1 expr act: BRCA1 expression activation; MCF7-BRCA1-FFLuc reporter, luminescence, 48 h; response scale: scaled: vehicle 0%, 10 µM genistein 100%; Potency, µM (titrated, usually from 46.1 µM), for the others: at the top dose activation, actives largely listed as activators; 1.1% of 380,000 active; note: nearly all actives have a fitted effect of over 80% in size
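MCF7-BRCA1-FFLuc, 2000 cells/well; 2 h attach, 37 °C/5% CO2; compound 48 h; luciferase substrate 15 min; luminescence end-point. Norm. to genistein 10 microM max activation and DMSO; concentration-response curves fitted.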
GLP1R inv ag: acts as inverse agonist at human GLP-1 receptor. Potency, µM (doses to about 38.3 µM), for the others: at the top dose activity change, negative = inhibition, hits mostly inhibitors. 1.6% of 410,000 active. P43220. HEK293 GLP-1R CRE-luciferase, luminescence, 24 h; GLP-1R form is constitutively active; note: % is set by controls: 0 for no effect and ±100 for the full control effect; nearly all actives have a fitted effect of over 55% in size
Target sequence (P43220 whole entry, looked up): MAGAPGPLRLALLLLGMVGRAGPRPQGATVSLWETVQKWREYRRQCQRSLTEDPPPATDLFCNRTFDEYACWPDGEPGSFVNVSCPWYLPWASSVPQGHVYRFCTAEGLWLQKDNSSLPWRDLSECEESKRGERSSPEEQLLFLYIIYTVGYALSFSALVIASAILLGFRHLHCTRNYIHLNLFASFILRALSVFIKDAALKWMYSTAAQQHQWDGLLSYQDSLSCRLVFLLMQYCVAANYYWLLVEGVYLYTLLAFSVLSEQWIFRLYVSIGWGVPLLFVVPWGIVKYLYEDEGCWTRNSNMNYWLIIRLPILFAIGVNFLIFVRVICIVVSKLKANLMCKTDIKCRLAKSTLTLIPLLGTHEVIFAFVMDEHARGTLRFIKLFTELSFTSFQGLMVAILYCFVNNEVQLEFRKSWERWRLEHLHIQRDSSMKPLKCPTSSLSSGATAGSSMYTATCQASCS
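Constitutively active GLP-1R drives a cAMP-responsive luciferase in stably transfected HEK293 cells; test compounds are added after overnight (12 h) attachment and left 24 hr, and signal loss in luminescence marks inhibition.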
Mito fusion yeast: inhibitors of mitochondrial division or activators of mitochondrial fusion. Potency, µM (doses to about 46.1 µM), for the others: at the highest dose growth rescue (activation), most hits filed as activators. S. cerevisiae fusion-defective mutant growth rescue, CellTiterGlo 48 h. 0.23% of 320,000 active; note: % of control where 0% means no effect; nearly all actives have a fitted effect of over 45% in size
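Yeast fusion mutant, YPEG (non-fermentable carbon), compound, 48 h at 37C non-permissive; CellTiterGlo added, 10 min RT, luminescence read. Rescued growth = division inhibition.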
GLP1R ag: activates the human GLP-1 receptor | P43220 | HEK293 GLP-1R CRE-luciferase, luminescence, 4-6 h; cells express a hypersensitive GLP-1R form | Potency, µM (titrated, usually from 45.6 µM), for the others: top-dose activation, most hits filed as activators | 0.007% of 380,000 active | AID 624172; note: % of control where 0% means no effect
Starred values were filed as active, the others as inactive; ! = a repeat was not active. Sampled rows, rich in hits. Any-hit rate of the full collection: about 2.8%. Calls come from the whole dose curve; as a rule, active = well fitted curve in the direction sought with a large enough effect; inconclusive = small, poorly fitted or top-dose-only effect, or another doubt; inactive = no such curve, though single readings can be large; an effect the other way counts as inactive or inconclusive. Potency is the fitted concentration of half-maximal effect.

Results for CN(C)S(=O)(=O)N1CCc2ccc(NC(=O)c3ccccc3Cl)cc2C1 ?
HEK293 tox: -3%; BRCA1 expr act: 77%; GLP1R inv ag: 13%; Mito fusion yeast: 2%; GLP1R ag: 7%

What do the screens show for `CCOc1ccc(C(CC(=O)Nc2ccc(C(=O)OC)cc2)N2Cc3ccccc3C2=O)cc1OC` (configuration not stated)?
HEK293 tox: -4%; BRCA1 expr act: 9%; GLP1R inv ag: 10%; GLP1R ag: -4%

How did O=C(Nc1ccccc1)N1N=C(c2cccs2)CC1c1cccs1 (configuration not stated) do in these assays?
HEK293 tox: 9%; BRCA1 expr act: -21%; GLP1R inv ag: inconclusive; Mito fusion yeast: 11µM*; GLP1R ag: 1%

Results for CN(C)S(=O)(=O)c1cccc(NC(=O)c2ccc3nccnc3c2)c1 ?
HEK293 tox: 2%; BRCA1 expr act: 40%; GLP1R inv ag: 36%; Mito fusion yeast: 16%; GLP1R ag: 4%

How did CC1(C)Cc2c(C#N)c(SCCOc3ccccc3)nc(N3CCOCC3)c2CO1 do in these assays?
HEK293 tox: -21%; BRCA1 expr act: -41%; GLP1R inv ag: 13µM*; Mito fusion yeast: inconclusive; GLP1R ag: 2%

What do the screens show for `Cn1c(CNc2ccc(Cl)cc2)nnc1SCCN1CCCCC1`?
HEK293 tox: -10%; BRCA1 expr act: -33%; GLP1R inv ag: 4µM*; Mito fusion yeast: 1%; GLP1R ag: -13%

How did CCOc1ncccc1C(=O)N1CCN(c2cc(Cl)ccc2C)CC1 do in these assays?
HEK293 tox: -11%; BRCA1 expr act: -62%; GLP1R inv ag: 1µM*; Mito fusion yeast: 26%; GLP1R ag: inconclusive

How did O=C(Cc1cn(Cc2cccc(Cl)c2)c2ccccc12)N1CCCCCC1 do in these assays?
HEK293 tox: 0%; BRCA1 expr act: -34%; GLP1R inv ag: 10µM*; Mito fusion yeast: inconclusive; GLP1R ag: 1%

How did CCc1c(C)nc(SCC(=O)NNC(=O)Cc2ccc(OC)cc2)[nH]c1=O do in these assays?
HEK293 tox: inconclusive; BRCA1 expr act: -2%; GLP1R inv ag: 3%; Mito fusion yeast: 0%; GLP1R ag: -5%

What do the screens show for `COc1cc(C(=O)NC(C)Cc2cccs2)cc(OC)c1OC` (configuration not stated)?
HEK293 tox: 3%; BRCA1 expr act: 22%; GLP1R inv ag: 6%; Mito fusion yeast: 8%; GLP1R ag: 16%

Results for O=C(OCc1nnc(-c2ccc([N+](=O)[O-])cc2)o1)C1CC(=O)N(CCc2ccccc2)C1 (configuration not stated) ?
HEK293 tox: 12%; BRCA1 expr act: 14%; GLP1R inv ag: 7%; Mito fusion yeast: -3%; GLP1R ag: 1%

Results for CC(=O)c1ccc(N2CCN(C(=O)CCS(=O)(=O)c3ccc4c(c3)CCN4C(C)=O)CC2)cc1 ?
HEK293 tox: -3%; BRCA1 expr act: 2%; GLP1R inv ag: 9%; Mito fusion yeast: 1%; GLP1R ag: -2%

Results for O=C(Nc1ccc2c(c1)OCO2)OCc1ccccc1 ?
HEK293 tox: 3%; BRCA1 expr act: 2.2µM*; GLP1R inv ag: -13%; Mito fusion yeast: 2%; GLP1R ag: 13%

Results for O=C(NCCc1ccccc1)c1cccc2c(-c3ccc(F)c(F)c3)coc12 ?
HEK293 tox: 4%; BRCA1 expr act: 36%; GLP1R inv ag: inconclusive; GLP1R ag: 2%

Results for Cc1ccc(NC(=O)CN2C(=O)CSc3ccc(S(=O)(=O)N4CCCCC4)cc32)cc1 ?
HEK293 tox: 8%; BRCA1 expr act: -27%; GLP1R inv ag: 5µM*; Mito fusion yeast: 6%; GLP1R ag: -1%

What do the screens show for `O=C(Oc1ccc(Cl)c2cccnc12)c1cccc([N+](=O)[O-])c1`?
HEK293 tox: inconclusive; BRCA1 expr act: -61%; GLP1R inv ag: 5µM*; Mito fusion yeast: 0%; GLP1R ag: 27%

What do the screens show for `Cc1cc(OCC(O)CN2CCN(c3ccccn3)CC2)cc(C)c1Cl` (configuration not stated)?
HEK293 tox: -10%; BRCA1 expr act: -28%; GLP1R inv ag: 11µM*; Mito fusion yeast: -7%; GLP1R ag: -1%

How did Cn1c(=O)c2c(nc(N3CCOCC3)n2CC(=O)C23CC4CC(CC(C4)C2)C3)n(C)c1=O do in these assays?
HEK293 tox: -1%; BRCA1 expr act: 4%; GLP1R inv ag: 0%; Mito fusion yeast: 7%; GLP1R ag: 21%

How did CCC(=O)N/C(N)=N/c1nc2ccccc2o1 do in these assays?
HEK293 tox: -10%; BRCA1 expr act: 2µM*; GLP1R inv ag: -13%; Mito fusion yeast: 8%; GLP1R ag: 7%

Results for CCOc1ccc(-c2n[nH]c(C)c2-c2ccccc2OC)c(O)c1 ?
HEK293 tox: inconclusive; BRCA1 expr act: -71%; GLP1R inv ag: 5µM*; Mito fusion yeast: 13%; GLP1R ag: 5%

Results for COc1cc(/C=N/N=C(N)N)ccc1OCc1ccc(Cl)cc1 ?
HEK293 tox: -28%; BRCA1 expr act: 6%; GLP1R inv ag: inconclusive; Mito fusion yeast: -2%; GLP1R ag: -7%

What do the screens show for `O=C(Nc1cccc(Cl)c1)C1C2CCC3C(CCC21)C3(Cl)Cl` (configuration not stated)?
HEK293 tox: -35%; BRCA1 expr act: -56%; GLP1R inv ag: 5.6µM*; Mito fusion yeast: 16%; GLP1R ag: -9%

What do the screens show for `O=C(N=C1N=C2C=CC=CN2Cc2ccccc21)c1ccc(S(=O)(=O)N2CCCC2)cc1`?
HEK293 tox: -4%; BRCA1 expr act: inconclusive; GLP1R inv ag: 2%; Mito fusion yeast: -4%; GLP1R ag: 8%

How did Cn1c(CNC(=O)CNS(=O)(=O)c2ccccc2)cc(=O)n(C)c1=O do in these assays?
HEK293 tox: 31%; BRCA1 expr act: 15%; GLP1R inv ag: 5%; Mito fusion yeast: inconclusive; GLP1R ag: -1%

How did CCOC(=O)c1[nH]c(C)c(C(=O)N2CCc3c([nH]c4ccccc34)C2c2ccccn2)c1C (configuration not stated) do in these assays?
HEK293 tox: -19%; BRCA1 expr act: -24%; GLP1R inv ag: 11µM*; Mito fusion yeast: 9%; GLP1R ag: 7%

Results for O=C(NCC1CCCCC1)c1ccc(F)cc1Cl ?
HEK293 tox: 22%; BRCA1 expr act: 5.6µM*; GLP1R inv ag: -6%; Mito fusion yeast: -3%; GLP1R ag: 1%

Results for COc1cccc(-c2noc(-c3ccoc3C)n2)c1 ?
HEK293 tox: 4%; BRCA1 expr act: 2%; GLP1R inv ag: 22%; Mito fusion yeast: 0%; GLP1R ag: 10%

Results for COC(=O)c1ccc(CN2CCC(CO)(Cc3ccccc3Cl)CC2)cc1 ?
HEK293 tox: -8%; BRCA1 expr act: 1%; GLP1R inv ag: inconclusive; Mito fusion yeast: -4%; GLP1R ag: 19%

What do the screens show for `O=C1C2C3c4ccccc4C(c4ccccc43)C2C(=O)N1c1nc(-c2ccccc2)cs1` (configuration not stated)?
HEK293 tox: 2%; BRCA1 expr act: 0%; GLP1R inv ag: -3%; Mito fusion yeast: 8%; GLP1R ag: -3%
